Results taken from PubChem BioAssay (NCATS).
Results filed as inconclusive are left out. Activity calls are given as the source filed them. Unless noted, calls follow the shape of the dose curve; as a rule, active = well fitted curve in the direction sought with a large enough effect; inconclusive = small, poorly fitted or top-dose-only effect, or another doubt; inactive = no such curve, though single readings can be large; an effect the other way counts as inactive or inconclusive.

How the values were obtained:
[1] = AP1 Signaling Pathway (AID 357; active = well fitted curve in either direction with a large enough effect, not every such curve was filed as active;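 also: ME-180 reporter cells stimulated with EGF at its EC50 level; % is scaled to controls: 0 for no effect and ±100 for the full control effect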); conditions: ME-180 AP-1-bla reporter, EGF-induced, beta-lactamase ratio, 5 h; at 7.69 µM (top of the series) unless noted
Outline: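 Titration-series screen for positive or negative modulators of EC50 EGF-induced signaling in ME-180 cells carrying an AP-1-driven beta-lactamase reporter. After 5 hours at 37 degrees Celsius, CCF4 460nm/530nm emission ratio gave %Activity; AC50 values derived.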

[2] = target: Cytochrome P450 1A2 (Homo sapiens) (UniProt P05177); assay: p450-cyp1a2 (AID 410; calls by dose curve; also: potency is read from the fitted curve at half-maximal effect); conditions: recombinant CYP1A2, luciferin-ME demethylation, luminescence; series mostly up to 57 µM
Outline: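 Inhibition was calculated relative to 57 uM furafylline (full inhibition). The reaction used human CYP1A2 at 20nM with Luciferin-ME at its Km, 100uM, driven by an NADPH-regenerating system for 60 min at room temperature.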

[3] = NFAT Signaling Pathway (AID 444; active = well fitted curve in either direction with a large enough effect, not every such curve was filed as active;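 also: carbachol stimulus at about its EC50 of 1 µM final; % is scaled to controls: 0 for no effect and ±100 for the full control effect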); conditions: Jurkat NFAT-bla M1, carbachol, beta-lactamase ratio, 5 h; at 7.69 µM (top of the series) unless noted
Outline: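 Jurkat cells carrying an NFAT-driven β-lactamase reporter and co-transfected muscarinic M1 receptor were treated with compound plus carbachol (1 uM final, an EC50 level) for 5 h at 37 °C. CCF4 loading followed for 1 h at RT; 460/530 nm ratio gave %activity.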

[4] = Stat Signaling Pathway (AID 446; active = well fitted curve in either direction with a large enough effect, not every such curve was filed as active;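 also: ME-180 cervical cancer cells given 40 pM IL-6 alongside compound; SIE-controlled beta-lactamase reporter measured as 460/530 nm FRET emission ratio; % is scaled to controls: 0 for no effect and ±100 for the full control effect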); conditions: ME-180 SIE beta-lactamase reporter, IL-6 stimulated, 5 h; at 7.69 µM (top of the series) unless noted
Outline: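 ME-180 SIE-bla cells; overnight plating; cpd + IL-6 40 pM, 5 h, 37 C; LiveBLAzer 2.5 h RT; 460/530 nm emission ratio. Normalized to 300 pM IL-6 and 125 nM JAK inhibitor controls.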

[5] = target: Glucocorticoid receptor (Homo sapiens) (UniProt P04150); assay: GR-GFP Redistribution (AID 450;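 active = compounds whose dose series gives a full or clear partial fitted curve of increased nuclear translocation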; also: potency is read from the fitted curve at half-maximal effect); conditions: U2OS GR-GFP nuclear translocation, laser cytometry, 2 h
[6] = target: Glucocorticoid receptor (Homo sapiens) (UniProt P04150); assay: GR-EFC Redistribution (AID 451; calls by dose curve; also: potency is read from the fitted curve at half-maximal effect); conditions: CHO-K1 GR-EFC translocation, beta-gal luminescence, 2 h
Outline: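 CHO-K1 cells stably expressing nuclear-localized β-gal enzyme acceptor and GR fused C-terminally to the enzyme donor fragment; ligand-driven nuclear translocation restores β-gal by complementation. Compounds titrated up to 46 uM final, 2 h at 37 °C; luminescence read.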

[7] = target: Mitogen-activated protein kinase 10 (Mus musculus) (UniProt Q61831); assay: JNK3 AlphaScreen Assay (AID 530; active = well fitted curve in either direction with a large enough effect, not every such curve was filed as active;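 also: kinase came from lysate of stimulated human HepG2 cells; signal reports phosphorylation of biotinylated GST-cJun 1-79 at Ser73 with 10 µM ATP; % is scaled to controls: 0 for no effect and ±100 for the full control effect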); conditions: JNK3 lysate, c-Jun phosphorylation; series mostly up to 57.1 µM
Outline: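 JNK3 came from HepG2 lysates pre-activated with IL-1beta and TNF-alpha and phosphorylated biotinylated GST-cJun (1-79) at 10 uM ATP, pH 7.6, room temperature. Compounds were titrated. AlphaScreen signal used anti-phospho-cJun (Ser73) antibody.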

[8] = target: Cytochrome P450 3A4 (Homo sapiens) (UniProt P08684); assay: qHTS Assay for Inhibitors and Substrates of Cytochrome P450 3A4 (AID 884); conditions: recombinant CYP3A4, Luciferin-PPXE luminescence; series mostly up to 57.1 µM; also: potency is read from the fitted curve at half-maximal effect; nearly all actives have a fitted effect of over 50% in size
Outline: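 20 nM human CYP3A4 with 25 uM Luciferin-PPXE (at KM) in 200 mM KPO4, preincubated 10 min with compound; NADPH regeneration started a 60 min RT reaction. Luciferin detected by luminescence, normalized to 57 uM ketoconazole as full inhibition.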

[9] = target: Cytochrome P450 3A4 (Homo sapiens) (UniProt P08684); assay: qHTS Assay for Activators of Cytochrome P450 3A4 (AID 885); conditions: recombinant CYP3A4, Luciferin-PPXE luminescence, 60 min; series mostly up to 57.1 µM; also: nearly all actives have a fitted effect of over 65% in size
Outline: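 20nM CYP3A4 + 25uM Luciferin-PPXE (=KM), 200mM KPO4; cpd 10 min RT; NADPH regen, 60 min RT; stop w/ detection buffer, 20 min; luminescence. Normalized to 57 uM ketoconazole.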

[10] = target: Cytochrome P450 2C19 (Homo sapiens) (UniProt P33261); assay: qHTS Assay for Inhibitors and Substrates of Cytochrome P450 2C19 (AID 899); conditions: recombinant CYP2C19, luciferin-H EGE luminescence; series mostly up to 57.1 µM; also: potency is read from the fitted curve at half-maximal effect; nearly all actives have a fitted effect of over 60% in size
Outline: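 Human CYP2C19 (5nM) with Luciferin-H EGE at 10uM (its KM) in 50mM KPO4 was preincubated with compound for 10 min at 37C. NADPH regeneration started a 60 min 37C reaction. Luciferin was read by luminescence, normalized to 57uM ketoconazole.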

[11] = Confirmation and Secondary Assay for Modulators of Hemoglobin Beta Chain Splicing at IVS2 654 locus (AID 910); conditions: HeLa EGFP-654 splicing reporter, GFP fluorescence, 48 h; series mostly up to 38.3 µM;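 also: per-well total GFP intensity by laser scanning cytometry after 2-day treatment; % of control where 0% means no effect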
Outline: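 HeLa cells stably carrying EGFP interrupted by mutant beta-globin IVS2-654 intron (CMV-driven) were treated with compound for 2 days at 37C; corrected splicing was scored as total peak GFP intensity per well (488 nm excitation, 500-520 nm emission).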

[12] = qHTS Assay for Lipid Storage Modulators (AID 1519; calls by dose curve); conditions: Drosophila S3 cells, BODIPY lipid droplet/cell ratio, laser cytometry, cells loaded with oleic acid; for activity change, negative = inhibition: at 57.5 µM (top of the series)
Outline: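 Cells seeded at 5,000 per well were treated with compounds over a concentration series and loaded with oleic acid (400 uM, as added). Lipid droplet fluorescence (488 nm excitation, 500-530 nm channel) was read by laser-scanning cytometry and normalized to 20 uM Triacsin C.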

[13] = target: Ubiquitin carboxyl-terminal hydrolase 1 (Homo sapiens) (UniProt O94782); assay: Inhibitors of USP1/UAF1: Pilot qHTS (AID 504865); conditions: purified USP1/UAF1, Ub-rhodamine cleavage fluorescence; series mostly up to 54.9 µM;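 also: rhodamine fluorescence freed from ubiquitin-rhodamine substrate followed over time; top concentration of the series differs between compounds; % is scaled to controls: 0 for no effect and ±100 for the full control effect; nearly all actives have a fitted effect of over 35% in size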
Outline: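 Deubiquitinase activity followed as kinetic rhodamine fluorescence release from 150 nM Ub-Rho. 1 nM USP1/UAF1 with compound, after 15 min room-temperature preincubation, in HEPES pH 7.8 buffer containing TCEP, EDTA, BSA and Tween-20.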

[14] = Primary qHTS for small molecule stabilizers of the endoplasmic reticulum resident proteome: Secreted ER Calcium Modulated Protein (SERCaMP) assay (AID 1508630); conditions: SH-SY5Y GLuc-SERCaMP (Gaussia luciferase released on ER calcium loss) secretion, thapsigargin, luminescence; series mostly up to 38.4 µM; also: % is scaled to controls: 0 for no effect and ±100 for the full control effect
Outline: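 GLuc-SERCaMP-expressing SH-SY5Y cells, pretreated 16 h with compound, are challenged with thapsigargin to empty ER calcium stores; after 4 h, coelenterazine is added directly to the medium and luminescence is imaged.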

[15] = target: 3',5'-cyclic-AMP phosphodiesterase 4B (Homo sapiens) (UniProt Q07343); assay: qHTS Assay for Inhibitors of PDE-IV (AID 607; active = well fitted activation curve with a large enough effect in the main read-out, with a control signal flat, not every such curve was filed as active; also: % of control where 0% means no effect); conditions: HEK293 ACTOne CNG channel cells, membrane potential fluorescence; series mostly up to 22.9 µM
Outline: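 ACTOne HEK293 cells carry a modified cAMP-gated CNG channel and express endogenous PDE4; plated 1000 cells/well, compounds up to 22.9 uM final. Membrane-potential dye fluorescence (ex 535/em 590) was read; parental cells received 10 uM forskolin + 100 uM RO 20-1724.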

[16] = target: Lysosomal acid glucosylceramidase (Homo sapiens) (UniProt P04062); assay: Glucocerebrosidase-p2 (AID 348; in the data active = potency below about 10 µM; also: potency is read from the fitted curve at half-maximal effect); conditions: purified GBA, blue fluorogenic substrate, 40 min
Outline: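 Compounds titrated from 0.6 nM upwards against 0.2 nM enzyme in pH 5.9 citric acid/KH2PO4, taurocholate, tween-20; blue fluorogenic substrate 80 uM, 40 min room temperature, stopped and read Ex 365/Em 440 for AC50.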

[17] = target: Cytochrome P450 2D6 (Homo sapiens) (UniProt P10635); assay: qHTS Assay for Inhibitors and Substrates of Cytochrome P450 2D6 (AID 891); conditions: recombinant CYP2D6, luciferin-ME EGE luminescence; series mostly up to 57.1 µM; also: potency is read from the fitted curve at half-maximal effect; nearly all actives have a fitted effect of over 60% in size
Outline: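 Human CYP2D6 (5 nM) with 30 uM Luciferin-ME EGE (at Km) in 100 mM KPO4, compound preincubated 10 min, then NADPH regeneration system for 60 min at room temperature. Luciferin read by luminescence; normalized to 1.43 uM quinidine.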

[18] = Confirmation and Secondary Assay for Modulators of Hemoglobin Beta Chain Splicing at IVS2 705 locus (AID 930); conditions: HeLa EGFP-705 splicing reporter, GFP fluorescence, 48 h; series mostly up to 38.3 µM;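 also: HeLa cells stably expressing the EGFP-705 splicing reporter; % of control where 0% means no effect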
Outline: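 Restored EGFP fluorescence after 2-day compound exposure reports splicing correction in IVS2-705 EGFP reporter HeLa cells; positive control was 500 nM splice-blocking PNA oligo. Signal measured as well total peak GFP intensity (488 nm excitation).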

[19] = qHTS Assay for Identification of Small Molecule Agonists for Hypoxia Response Element Signaling Pathway (AID 914; active = well fitted activation curve with a large enough effect in the signal ratio, with a control signal flat, not every such curve was filed as active; the % refers to the signal ratio; also: % of control where 0% means no effect); conditions: ME-180 (cervical carcinoma) HRE-bla reporter, beta-lactamase ratio, CoCl2, 17 h; activation: stronger effect = higher value
Outline: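 AC50 values come from titration-series %Activity, taken as the 460/530nm ratio of CCF4 fluorescence (excitation 405nm). CellSensor HRE-bla ME-180 cells were treated 17 hours at 37 C with compound plus an EC50 level of CoCl2.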

[20] = measured here: cell count channel max response
[21] = measured here: lipid channel max response

Glucocorticoid receptor (Homo sapiens), sequence (P04150 whole entry, looked up, the tested form may be a part): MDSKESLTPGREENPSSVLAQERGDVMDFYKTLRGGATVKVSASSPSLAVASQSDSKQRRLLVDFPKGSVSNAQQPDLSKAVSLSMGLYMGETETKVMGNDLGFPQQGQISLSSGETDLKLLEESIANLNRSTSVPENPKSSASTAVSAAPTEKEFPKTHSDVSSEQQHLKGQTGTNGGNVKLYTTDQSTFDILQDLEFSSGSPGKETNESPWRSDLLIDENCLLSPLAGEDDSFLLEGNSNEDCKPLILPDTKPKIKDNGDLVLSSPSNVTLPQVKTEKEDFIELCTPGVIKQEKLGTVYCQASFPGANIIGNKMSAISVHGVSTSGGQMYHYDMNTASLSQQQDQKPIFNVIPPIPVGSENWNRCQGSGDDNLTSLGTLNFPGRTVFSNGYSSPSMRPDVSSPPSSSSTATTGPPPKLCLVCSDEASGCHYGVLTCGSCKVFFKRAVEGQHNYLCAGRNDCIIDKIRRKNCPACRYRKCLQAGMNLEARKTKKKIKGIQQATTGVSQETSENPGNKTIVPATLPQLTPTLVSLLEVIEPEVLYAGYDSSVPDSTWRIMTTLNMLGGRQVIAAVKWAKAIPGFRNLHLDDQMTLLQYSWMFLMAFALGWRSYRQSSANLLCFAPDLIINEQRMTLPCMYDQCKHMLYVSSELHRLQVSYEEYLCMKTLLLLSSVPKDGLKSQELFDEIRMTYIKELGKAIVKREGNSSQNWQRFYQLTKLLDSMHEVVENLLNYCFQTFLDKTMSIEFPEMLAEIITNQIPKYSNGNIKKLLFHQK
Cytochrome P450 1A2 (Homo sapiens), sequence (P05177 whole entry, looked up): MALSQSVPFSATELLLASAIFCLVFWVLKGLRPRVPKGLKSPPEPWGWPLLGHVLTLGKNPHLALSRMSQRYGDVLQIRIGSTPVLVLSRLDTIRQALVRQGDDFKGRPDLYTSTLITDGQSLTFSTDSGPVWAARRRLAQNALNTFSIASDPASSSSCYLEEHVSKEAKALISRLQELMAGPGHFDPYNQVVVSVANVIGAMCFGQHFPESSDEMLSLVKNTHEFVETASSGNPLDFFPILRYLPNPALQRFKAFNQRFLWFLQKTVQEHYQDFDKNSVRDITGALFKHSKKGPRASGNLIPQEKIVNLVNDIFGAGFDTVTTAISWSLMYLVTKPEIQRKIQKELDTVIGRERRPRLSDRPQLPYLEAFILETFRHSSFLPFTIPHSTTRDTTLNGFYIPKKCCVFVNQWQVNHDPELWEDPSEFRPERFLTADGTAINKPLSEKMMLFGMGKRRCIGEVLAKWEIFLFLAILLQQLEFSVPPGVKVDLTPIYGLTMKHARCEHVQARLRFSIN
Lysosomal acid glucosylceramidase (Homo sapiens), sequence (P04062 whole entry, looked up): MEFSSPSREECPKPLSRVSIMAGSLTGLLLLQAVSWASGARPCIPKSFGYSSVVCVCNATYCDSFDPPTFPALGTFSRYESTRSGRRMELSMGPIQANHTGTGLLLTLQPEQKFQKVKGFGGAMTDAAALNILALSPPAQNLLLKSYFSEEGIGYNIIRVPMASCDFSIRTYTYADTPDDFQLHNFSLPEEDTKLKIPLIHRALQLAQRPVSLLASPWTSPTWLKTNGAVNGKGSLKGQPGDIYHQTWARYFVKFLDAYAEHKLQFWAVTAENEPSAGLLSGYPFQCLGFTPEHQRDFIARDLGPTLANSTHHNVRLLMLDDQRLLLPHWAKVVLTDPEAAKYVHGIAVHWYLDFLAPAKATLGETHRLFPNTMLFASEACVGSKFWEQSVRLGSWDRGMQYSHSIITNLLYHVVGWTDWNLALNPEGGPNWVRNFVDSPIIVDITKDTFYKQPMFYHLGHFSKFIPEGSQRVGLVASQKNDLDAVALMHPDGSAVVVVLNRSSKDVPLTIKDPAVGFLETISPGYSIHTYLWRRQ
Cytochrome P450 3A4 (Homo sapiens), sequence (P08684 whole entry, looked up): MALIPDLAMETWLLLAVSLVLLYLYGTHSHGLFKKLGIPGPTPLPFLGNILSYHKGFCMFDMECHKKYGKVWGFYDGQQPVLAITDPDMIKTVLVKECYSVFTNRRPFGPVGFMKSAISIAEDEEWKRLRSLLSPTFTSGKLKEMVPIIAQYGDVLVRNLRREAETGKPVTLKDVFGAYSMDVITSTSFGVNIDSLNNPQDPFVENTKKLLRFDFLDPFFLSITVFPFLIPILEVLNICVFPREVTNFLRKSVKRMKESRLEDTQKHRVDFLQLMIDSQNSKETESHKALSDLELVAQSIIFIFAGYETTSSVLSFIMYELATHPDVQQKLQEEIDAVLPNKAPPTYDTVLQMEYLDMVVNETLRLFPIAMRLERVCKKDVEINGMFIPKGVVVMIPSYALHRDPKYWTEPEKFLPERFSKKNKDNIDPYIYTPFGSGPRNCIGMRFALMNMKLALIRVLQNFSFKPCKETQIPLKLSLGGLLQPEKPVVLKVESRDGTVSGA
3',5'-cyclic-AMP phosphodiesterase 4B (Homo sapiens), sequence (Q07343 whole entry, looked up): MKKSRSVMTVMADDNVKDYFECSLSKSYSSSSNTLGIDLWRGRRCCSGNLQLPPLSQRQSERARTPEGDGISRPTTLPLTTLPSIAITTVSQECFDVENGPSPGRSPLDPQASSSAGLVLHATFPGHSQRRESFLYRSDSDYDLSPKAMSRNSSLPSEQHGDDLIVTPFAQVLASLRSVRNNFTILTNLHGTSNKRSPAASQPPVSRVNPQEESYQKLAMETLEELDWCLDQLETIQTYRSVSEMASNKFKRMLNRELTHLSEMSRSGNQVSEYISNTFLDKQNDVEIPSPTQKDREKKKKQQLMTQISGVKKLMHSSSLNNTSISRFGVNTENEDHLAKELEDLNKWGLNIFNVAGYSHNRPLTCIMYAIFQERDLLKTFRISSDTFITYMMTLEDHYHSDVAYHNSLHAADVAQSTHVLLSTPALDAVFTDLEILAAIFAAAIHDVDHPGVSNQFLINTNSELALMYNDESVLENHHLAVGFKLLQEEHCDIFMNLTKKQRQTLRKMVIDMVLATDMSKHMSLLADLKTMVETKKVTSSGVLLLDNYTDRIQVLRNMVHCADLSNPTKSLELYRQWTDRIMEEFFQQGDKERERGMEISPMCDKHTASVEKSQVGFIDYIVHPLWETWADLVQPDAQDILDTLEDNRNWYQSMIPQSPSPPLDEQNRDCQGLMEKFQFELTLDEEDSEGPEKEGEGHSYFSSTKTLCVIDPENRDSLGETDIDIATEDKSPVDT
Ubiquitin carboxyl-terminal hydrolase 1 (Homo sapiens), sequence (O94782 whole entry, looked up): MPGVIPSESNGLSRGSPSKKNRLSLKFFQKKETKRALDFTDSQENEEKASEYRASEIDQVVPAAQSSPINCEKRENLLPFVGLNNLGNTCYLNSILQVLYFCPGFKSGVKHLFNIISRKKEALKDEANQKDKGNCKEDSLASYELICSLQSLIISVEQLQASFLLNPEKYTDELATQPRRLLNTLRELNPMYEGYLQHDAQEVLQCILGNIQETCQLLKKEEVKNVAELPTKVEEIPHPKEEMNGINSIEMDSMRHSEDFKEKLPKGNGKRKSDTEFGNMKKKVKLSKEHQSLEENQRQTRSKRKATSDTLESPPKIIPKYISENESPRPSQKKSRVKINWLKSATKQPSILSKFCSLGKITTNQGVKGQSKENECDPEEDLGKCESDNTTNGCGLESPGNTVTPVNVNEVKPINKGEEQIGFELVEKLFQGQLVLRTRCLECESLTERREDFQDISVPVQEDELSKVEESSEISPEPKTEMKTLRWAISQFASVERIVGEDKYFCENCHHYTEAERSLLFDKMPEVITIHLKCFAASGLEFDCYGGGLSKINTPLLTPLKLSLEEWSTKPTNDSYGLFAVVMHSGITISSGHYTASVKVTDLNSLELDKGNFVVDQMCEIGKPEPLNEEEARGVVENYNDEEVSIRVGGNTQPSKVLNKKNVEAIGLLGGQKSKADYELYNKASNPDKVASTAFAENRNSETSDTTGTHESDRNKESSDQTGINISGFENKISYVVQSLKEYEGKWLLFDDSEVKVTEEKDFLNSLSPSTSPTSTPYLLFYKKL
Cytochrome P450 2C19 (Homo sapiens), sequence (P33261 whole entry, looked up): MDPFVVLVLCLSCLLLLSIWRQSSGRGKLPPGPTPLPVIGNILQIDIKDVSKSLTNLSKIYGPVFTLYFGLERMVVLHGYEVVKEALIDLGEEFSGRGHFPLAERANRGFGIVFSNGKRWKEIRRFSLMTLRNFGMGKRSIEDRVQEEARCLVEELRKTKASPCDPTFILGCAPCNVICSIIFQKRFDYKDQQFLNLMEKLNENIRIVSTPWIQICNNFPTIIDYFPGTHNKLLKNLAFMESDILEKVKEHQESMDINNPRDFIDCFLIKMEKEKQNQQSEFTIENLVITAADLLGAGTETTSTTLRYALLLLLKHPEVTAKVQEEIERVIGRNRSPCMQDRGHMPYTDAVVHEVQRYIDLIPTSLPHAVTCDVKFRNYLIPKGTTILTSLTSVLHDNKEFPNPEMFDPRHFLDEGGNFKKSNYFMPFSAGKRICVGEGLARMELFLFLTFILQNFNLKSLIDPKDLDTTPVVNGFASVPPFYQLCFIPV
Cytochrome P450 2D6 (Homo sapiens), sequence (P10635 whole entry, looked up): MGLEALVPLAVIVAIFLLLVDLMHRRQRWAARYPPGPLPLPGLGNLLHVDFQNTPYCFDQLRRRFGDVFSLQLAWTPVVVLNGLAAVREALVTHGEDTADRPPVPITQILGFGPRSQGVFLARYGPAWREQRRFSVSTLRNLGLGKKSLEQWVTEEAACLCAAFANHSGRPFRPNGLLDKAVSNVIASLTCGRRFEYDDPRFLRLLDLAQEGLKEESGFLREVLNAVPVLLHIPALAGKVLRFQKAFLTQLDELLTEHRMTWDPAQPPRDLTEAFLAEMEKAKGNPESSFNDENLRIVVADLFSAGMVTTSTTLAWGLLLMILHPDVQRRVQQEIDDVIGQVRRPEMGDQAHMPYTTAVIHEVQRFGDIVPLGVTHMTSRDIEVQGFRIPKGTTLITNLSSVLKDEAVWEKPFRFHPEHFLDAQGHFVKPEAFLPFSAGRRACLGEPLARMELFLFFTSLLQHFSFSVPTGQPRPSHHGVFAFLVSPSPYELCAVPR

SMILES: FC(F)(F)c1ccccc1-c1cncnc1Nc1ccccc1
- activity change, negative = inhibition [1]: -9.67% (inactive)
- Potency [2]: 25.1 µM (active)
- activity change, negative = inhibition [3]: 9.21% (inactive)
- activity, negative = inhibition [4]: 7.53% (inactive)
- Potency [5]: > 46 µM (inactive)
- Potency [6]: > 46 µM (inactive)
- Potency [7]: inactive
- Potency [8]: 0.501 µM (active)
- Potency [9]: inactive
- Potency [10]: 7.94 µM (active)
- Potency [11]: inactive
- activity change, negative = inhibition [12]: 4.42% (inactive)
- max response [12, 20]: 10.3%
- max response [12, 21]: 16.8%
- Potency [13]: inactive
- outcome [14]: inactive

SMILES: COc1ccc(C(=O)N2CCC[C@@]3(CCN(C(=O)NC(C)C)C3)C2)cc1
- activity change, negative = inhibition [1]: -14% (inactive)
- Potency [2]: 12.6 µM (active)
- activity change, negative = inhibition [3]: 8.55% (inactive)
- activity, negative = inhibition [4]: -9.21% (inactive)
- Potency [7]: inactive
- Potency [15]: inactive
- Potency [9]: inactive
- activity change, negative = inhibition [12]: 3.48% (inactive)
- max response [12, 20]: 8.84%
- max response [12, 21]: 15.8%
- outcome [14]: inactive

SMILES: O=C(Oc1ccccc1)N1CCC[C@@]2(CCN(c3ccncc3)C2)C1
- Potency [16]: > 11.4 µM (inactive)
- Potency [2]: 20 µM (active)
- activity, negative = inhibition [4]: -2.61% (inactive)
- Potency [6]: > 46 µM (inactive)
- Potency [7]: inactive
- Potency [15]: inactive
- Potency [9]: inactive
- Potency [10]: 5.01 µM (active)
- activity change, negative = inhibition [12]: 4.19% (inactive)
- max response [12, 20]: 13.6%
- max response [12, 21]: 23.8%
- outcome [14]: inactive

SMILES: CN(C)Cc1ccccc1-c1nccc(NCc2cccs2)n1
- activity change, negative = inhibition [1]: 3.22% (inactive)
- Potency [2]: 0.794 µM (active)
- activity change, negative = inhibition [3]: -11.6% (inactive)
- activity, negative = inhibition [4]: 0.159% (inactive)
- Potency [5]: > 46 µM (inactive)
- Potency [6]: > 46 µM (inactive)
- Potency [7]: inactive
- Potency [17]: 1.58 µM (active)
- Potency [11]: inactive
- outcome [18]: inactive
- activity change, negative = inhibition [12]: 10.9% (inactive)
- max response [12, 20]: 4.85%
- max response [12, 21]: 9.23%
- Potency [13]: inactive
- outcome [14]: inactive

SMILES: CS(=O)(=O)N1CCC2(CCCN(c3cccc(-c4ccccc4)c3)C2)CC1
- Potency [16]: > 11.4 µM (inactive)
- activity change, negative = inhibition [3]: 0.269% (inactive)
- activity, negative = inhibition [4]: -0.955% (inactive)
- Potency [6]: > 46 µM (inactive)
- Potency [7]: inactive
- Potency [15]: inactive
- activation [19]: -18.3% (inactive)
- activity change, negative = inhibition [12]: -12% (inactive)
- max response [12, 20]: 12.1%
- max response [12, 21]: -3.01%
- outcome [14]: inactive

SMILES: O=C(c1cnccn1)N1CCC2(CCCN(C(c3ccccc3)c3ccccc3)C2)CC1
- Potency [16]: > 11.4 µM (inactive)
- Potency [2]: 20 µM (active)
- activity, negative = inhibition [4]: 14% (inactive)
- Potency [6]: > 46 µM (inactive)
- Potency [7]: inactive
- Potency [8]: 1.58 µM (active)
- Potency [9]: inactive
- activity change, negative = inhibition [12]: 0.62% (inactive)
- max response [12, 20]: 6.86%
- max response [12, 21]: 7.68%
- outcome [14]: inactive
